We go through 20 molecules from ChEMBL document CHEMBL3988442, “University of Dundee, Small-Polar-MMV Screening Library” (2021).

Assay [1] deals with T1, Aspartate--tRNA(Asp/Asn) ligase (Mycobacterium tuberculosis (strain ATCC 25618 / H37Rv)) (UniProt P9WFW3).
T1 sequence (whole entry): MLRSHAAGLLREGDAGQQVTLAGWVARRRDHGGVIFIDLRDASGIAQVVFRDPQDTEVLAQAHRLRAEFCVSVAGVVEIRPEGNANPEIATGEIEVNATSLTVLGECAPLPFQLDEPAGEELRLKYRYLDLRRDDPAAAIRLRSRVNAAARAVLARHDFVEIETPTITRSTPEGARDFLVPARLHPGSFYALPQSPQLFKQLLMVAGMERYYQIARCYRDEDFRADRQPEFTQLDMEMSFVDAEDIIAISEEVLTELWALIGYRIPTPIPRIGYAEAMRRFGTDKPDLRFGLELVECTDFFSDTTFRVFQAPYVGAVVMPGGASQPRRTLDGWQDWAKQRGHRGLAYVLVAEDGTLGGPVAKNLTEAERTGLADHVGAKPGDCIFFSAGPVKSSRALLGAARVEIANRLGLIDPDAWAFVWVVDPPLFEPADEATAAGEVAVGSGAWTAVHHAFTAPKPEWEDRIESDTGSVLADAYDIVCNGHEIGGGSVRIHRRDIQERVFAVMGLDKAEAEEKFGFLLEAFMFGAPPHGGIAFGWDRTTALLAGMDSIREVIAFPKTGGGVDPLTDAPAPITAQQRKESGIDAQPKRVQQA
The assay can be described thus: Assay for Asp RNA synthetase-1 from Mycobacterium tuberculosis. Conditions: 30 µM. In kind it is functional. On the set-up: scale not given: direction of the effect not stated beside the values.

The target in assay [2] is Shiga toxin 2 (Escherichia coli O157:H7) (UniProt P09385+P09386). Briefly: E. coli 0.157:H7 Shiga Toxin SOP - stx2 screening assay. In kind it is functional. On the set-up: scale not given: direction of the effect not stated beside the values. Conditions: 30 µM.

Turning to `O=C1CC[C@@H]2[C@@H](CCN2C(=O)c2ccsc2)N1CC1CC1`, the figures for the Percent Effect in assay [1] and in assay [2] were -5.94% and 1.28%, respectively.
The like results for `N#Cc1cccnc1NCc1cccnc1N1CCC(C(N)=O)CC1` were, in that order, 4.47% and -10.3%.
The like results for `CC(C)C(=O)NCC(=O)N(C)C1CCCN(CCc2ccccc2)C1` (stereo not given) were, in that order, -0.948% and -14.4%.
The like results for `COCCN(Cc1nc2c(cnn2C)c(=O)[nH]1)Cc1ccco1` were, in that order, 0.88% and 22.5%.
Regarding `CC(C)NC(=O)C1CN(C(=O)c2ccc(F)cc2)CC12CCOCC2` (stereo not given), the Percent Effect in assay [1] was 0.581%; in assay [2] it was -56%.
Regarding `CCOC(=O)N1CCC(C(=O)c2cc(F)ccc2F)CC1`, the Percent Effect was 1.26% in assay [1] and 36.2% in assay [2].
As for `CC(C)NC(=O)N1CCN(Cc2ccccn2)CC2(CC(=O)N(C)C2)C1` (stereo not given), the figures for the Percent Effect in assay [1] and in assay [2] were -0.228% and -14.2%, respectively.
The like results for `Cc1nc(C)n(CC2CCCN(c3ncnc4ccsc34)C2)n1` (stereo not given) were, in that order, 0.756% and 28.8%.
The like results for `CN(C)C(=O)NC1COC2(CCN(Cc3ccccc3)CC2)C1` (stereo not given) were, in that order, -3.84% and -5.12%.
Take `COc1c(C2CCCN2C(=O)Cc2c(C)noc2C)c(C)nn1C` (stereo not given): the Percent Effect in assay [1] is -3.25%; in assay [2], 6.14%.
The like results for `CC1CCN(CCNC(=O)c2ccccc2N2CCOCC2)CC1` were, in that order, 2.6% and -16.9%.
`Cc1ccc(CN2CCCC3(CCN(S(=O)(=O)N(C)C)C3)C2)o1` (stereo not given): the Percent Effect in assay [1] stood at 0.162%; in assay [2], 10.6%.
Consider `Cc1cc(C)c(CNC(=O)N2CCN(c3ncccn3)CC2)c(=O)[nH]1`, for which the Percent Effect in assay [1] was -0.7%; in assay [2], -6.87%.
The like results for `CN(Cc1ccc2c(c1)OCO2)Cc1nc2c(cnn2C)c(=O)[nH]1` were, in that order, -0.843% and 27.6%.
In the case of `CC(NCc1c(C(C)C)nn(C)c1N1CCOCC1)C(N)=O` (stereo not given), the Percent Effect in assay [1] is -7.54%; in assay [2] it was -49.6%.
The like results for `O=C(c1cc[nH]n1)N1CCCC1C1CCN(Cc2ccccc2)CC1` (stereo not given) were, in that order, 6.59% and -28.1%.
The like results for `COc1cc(N2CCCC(c3nccn3CCN(C)C)C2)nc(N)n1` (stereo not given) were, in that order, -3.58% and 23.8%.
The like results for `O=C(CCc1cscn1)N1CCCC(c2ccn[nH]2)C1` (stereo not given) were, in that order, -1.82% and 5.88%.
As to `Cc1ccc(-c2cc(N)c(=O)n(CC(=O)NCC3CCCCC3)n2)s1`, the Percent Effect in assay [1] is 7.19%; in assay [2] it was 2.09%.
The like results for `OC(COCc1ccccc1Cl)CN1CC(n2cccn2)C1` (stereo not given) were, in that order, 0.411% and 29.1%.
